# Results from PubChem BioAssay AID588664 (The Scripps Research Institute Molecular Screening Center, 2011).
# Out of some 360,000 compounds screened, about 1,400 (0.39%) were called active. This is one part of a sample in which actives are shown more often than they occur. Cut-off read from the data, not from the text of the source: active = inhibition above about 5% (passing the limit was not always enough); inactive = the rest.
# Biological target: Tyrosine-protein kinase ABL1 (Homo sapiens) + Ras and Rab interactor 1 (Homo sapiens) (UniProt P00519+Q13671)
# Experiment: disruptors of human Abl and Rin1 association – biochemical, TR-FRET, primary screen (AID 588664)
# Conditions: TR-FRET Rin1/Abl binding, at 7.35 µM, active compounds read high
# Sequence of Tyrosine-protein kinase ABL1 (Homo sapiens) + Ras and Rab interactor 1 (Homo sapiens) (P00519 whole entry, looked up): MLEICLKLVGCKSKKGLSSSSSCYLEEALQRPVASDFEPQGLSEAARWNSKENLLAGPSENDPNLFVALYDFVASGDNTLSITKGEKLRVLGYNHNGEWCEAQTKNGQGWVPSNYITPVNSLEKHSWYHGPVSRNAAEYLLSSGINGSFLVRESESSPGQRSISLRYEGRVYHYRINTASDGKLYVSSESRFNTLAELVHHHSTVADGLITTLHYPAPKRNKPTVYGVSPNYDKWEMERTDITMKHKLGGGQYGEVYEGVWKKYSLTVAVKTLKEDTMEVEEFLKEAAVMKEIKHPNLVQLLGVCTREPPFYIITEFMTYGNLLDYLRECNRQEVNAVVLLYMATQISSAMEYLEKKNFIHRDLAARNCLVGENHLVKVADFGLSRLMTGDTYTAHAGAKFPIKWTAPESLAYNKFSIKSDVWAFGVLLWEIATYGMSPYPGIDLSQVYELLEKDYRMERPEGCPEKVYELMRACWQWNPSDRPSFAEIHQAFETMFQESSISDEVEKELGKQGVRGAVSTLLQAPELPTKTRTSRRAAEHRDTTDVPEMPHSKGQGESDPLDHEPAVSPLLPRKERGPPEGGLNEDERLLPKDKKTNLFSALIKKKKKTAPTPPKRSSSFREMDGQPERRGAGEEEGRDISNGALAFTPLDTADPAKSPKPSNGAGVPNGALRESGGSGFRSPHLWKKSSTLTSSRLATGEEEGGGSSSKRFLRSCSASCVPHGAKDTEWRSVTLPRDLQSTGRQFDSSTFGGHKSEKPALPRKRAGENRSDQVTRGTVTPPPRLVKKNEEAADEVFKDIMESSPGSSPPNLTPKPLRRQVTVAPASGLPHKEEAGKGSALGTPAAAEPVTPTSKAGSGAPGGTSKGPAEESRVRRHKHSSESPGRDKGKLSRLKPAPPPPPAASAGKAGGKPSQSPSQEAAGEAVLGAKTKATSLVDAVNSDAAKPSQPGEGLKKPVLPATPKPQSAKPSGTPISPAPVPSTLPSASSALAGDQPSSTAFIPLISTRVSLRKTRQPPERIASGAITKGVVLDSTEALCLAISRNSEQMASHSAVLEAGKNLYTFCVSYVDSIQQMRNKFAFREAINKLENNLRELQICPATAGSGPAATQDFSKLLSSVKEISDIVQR
# Sequence of Tyrosine-protein kinase ABL1 (Homo sapiens) + Ras and Rab interactor 1 (Homo sapiens) (Q13671 whole entry, looked up): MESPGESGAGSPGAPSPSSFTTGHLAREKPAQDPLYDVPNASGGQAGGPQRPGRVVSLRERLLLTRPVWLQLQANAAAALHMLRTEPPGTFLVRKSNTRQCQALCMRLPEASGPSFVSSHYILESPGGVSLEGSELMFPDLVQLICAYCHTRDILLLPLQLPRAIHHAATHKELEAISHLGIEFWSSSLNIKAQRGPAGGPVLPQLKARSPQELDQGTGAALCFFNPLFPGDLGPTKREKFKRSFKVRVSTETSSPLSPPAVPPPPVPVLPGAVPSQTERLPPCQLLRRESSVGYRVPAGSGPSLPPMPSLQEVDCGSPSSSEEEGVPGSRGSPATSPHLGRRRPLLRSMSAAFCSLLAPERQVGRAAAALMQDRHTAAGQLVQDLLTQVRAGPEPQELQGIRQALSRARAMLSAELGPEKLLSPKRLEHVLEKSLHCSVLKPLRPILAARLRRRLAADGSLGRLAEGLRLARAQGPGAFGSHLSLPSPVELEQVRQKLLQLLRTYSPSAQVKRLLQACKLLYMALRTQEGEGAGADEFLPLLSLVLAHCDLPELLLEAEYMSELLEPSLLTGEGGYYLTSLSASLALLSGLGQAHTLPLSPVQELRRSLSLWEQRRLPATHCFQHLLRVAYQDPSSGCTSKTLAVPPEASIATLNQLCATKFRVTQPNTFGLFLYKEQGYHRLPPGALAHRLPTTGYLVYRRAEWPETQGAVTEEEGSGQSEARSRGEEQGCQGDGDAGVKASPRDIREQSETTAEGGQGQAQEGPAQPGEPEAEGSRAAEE
row,Compound,inhibition
1,CCCn1c(N)c(C(=O)CSc2nnc(-c3cccnc3)n2-c2ccc(C)cc2C)c(=O)[nH]c1=O,12.2% (active)
2,N#Cc1ccccc1NC(=O)COc1c(Br)cc(Br)c2cccnc12,-0.22% (inactive)
3,CC(C)Cn1c(N2CCN(C(=O)/C=C/c3ccccc3)CC2)nc2ccccc21,0.97% (inactive)
4,CCCCN(CC)CCNC(=O)c1[nH]c(C)c(C(C)=O)c1C,6.51% (inactive)
5,CCOC(=O)C1CCN(C(=O)COc2cc(C)c(Br)c(C)c2)CC1,-1.96% (inactive)
6,O=C(Cn1cnc2cc([N+](=O)[O-])ccc2c1=O)NC(=O)NCc1ccccc1,-4.46% (inactive)
7,Cc1ccc(CN2CCN(Cc3ccccc3-c3ccco3)CC2CCO)o1 (stereo not given),-0.29% (inactive)
8,C=CCn1c(SCC(=O)c2c(N)n(C)c(=O)n(C)c2=O)nc2sc(CC)cc2c1=O,-0.41% (inactive)
9,O=C(NCCc1ccc(C(F)(F)F)cc1)c1ccc2c(c1)OCO2,-1% (inactive)
10,CCN(CC)S(=O)(=O)c1ccc(N(C)Cc2ccc(C(F)(F)F)cc2)nc1,0.97% (inactive)
11,O=C(NC(=S)Nc1ccc(Br)cc1F)C1CCCCC1,6.29% (inactive)
12,CC(OC(=O)/C=C/c1ccccc1)C(=O)Nc1ccc(C(N)=O)cc1 (stereo not given),1.19% (inactive)
13,O=C(C=CC(=O)Nc1ccc(F)cc1F)Nc1ccc(F)cc1F,-1.65% (inactive)
14,CCOC(=O)N1CCN(C(=O)C2CCN(S(=O)(=O)c3cc(Cl)ccc3OCC)CC2)CC1,3.03% (inactive)
15,Cc1cc(C(F)(F)F)nn1CC(=O)N1CCCC1,-1.33% (inactive)
16,O=C(O)c1cccc2c1C(=O)N(C1CCCC1)C2,-1.46% (inactive)
17,CCOC(=O)N1CCN(C(=O)C2CCN(c3ncnc4c3sc3cccc(F)c34)CC2)CC1,18.2% (active)
18,O=C(COc1ccc([N+](=O)[O-])cc1)Nc1cccc(C(=O)Nc2ccccc2C(=O)O)c1,2.02% (inactive)
19,C=CCc1cc(C)ccc1OCCCn1ccnc1,0.39% (inactive)
20,Cc1nc(CN2CCN(C(=O)CCc3nnc(Cc4c[nH]c5ccccc45)o3)CC2)cs1,-2.84% (inactive)
21,COc1ccccc1C(=O)N1CCNC(=O)C1CC(=O)Nc1ccc(Cl)cc1 (stereo not given),4.11% (inactive)
22,Cc1cccc(N)c1SC1CCCCC1O (stereo not given),-2.16% (inactive)

row,Compound,inhibition
1,CSc1ncnc2c1ncn2CCCNCC1CCCCC1,-2.89% (inactive)
2,COCCNC(=O)Nc1ccc2nc(-c3ccco3)c(-c3ccco3)nc2c1,8.86% (active)
3,COCCNC(=O)CSc1nc(N)c(NC(=O)c2ccco2)c(=O)[nH]1,-1.82% (inactive)
4,Cc1cc(-c2ccc(C)c(S(=O)(=O)NC(C)Cc3ccco3)c2)on1 (stereo not given),4.85% (inactive)
5,C[C@@H](NC(=O)[C@@H]1Cc2ccccc2CN1)C(=O)NC1CCCC1,0.01% (inactive)
6,CC(OC(=O)c1ccccc1NCCO)C(=O)Nc1ccnn1C(C)C (stereo not given),44.6% (active)
7,O=C(COc1ccc(S(=O)(=O)NCCc2ccccc2)cc1)N1CCCC1,7.8% (active)
8,NS(=O)(=O)c1ccc(CCNC(=S)Nc2ccc(S(N)(=O)=O)cc2)cc1,-1.51% (inactive)
9,Cc1c(CC(=O)N2CCN(C(=O)C3COc4ccccc4O3)CC2)c(=O)oc2c(O)c(O)ccc12 (stereo not given),9.84% (active)
10,Cc1ccc(NC(=O)OCCNC(=O)c2ccncc2)cc1,1.62% (inactive)
11,Cc1cccc(C)c1NC(=O)CSc1nnc(-c2ccccc2)n1Cc1ccc2c(c1)OCO2,8.78% (inactive)
12,COc1ccc(CCC(=O)Nc2ccc(Cl)c(S(=O)(=O)N3CCOCC3)c2)cc1OC,0.12% (inactive)
13,CCN(Cc1ccccc1)C(=O)CCS(=O)(=O)c1ccc2c(c1)oc(=O)n2C,-4.23% (inactive)
14,CCOCCCNC(=S)Nc1ccc2nc(N3CCN(CC)CC3)cc(C)c2c1,-3.64% (inactive)
15,COc1ccc(NC(=O)CSc2nnc(-c3ccccc3F)n2C2CC2)cc1S(N)(=O)=O,-3.31% (inactive)
16,CN(C1CCS(=O)(=O)C1)S(=O)(=O)c1ccc2ccccc2c1 (stereo not given),0.18% (inactive)
17,NC(=O)c1ccc(CN2CCC(Cc3ccccc3)CC2)cc1,1.83% (inactive)
18,O=C(CC1SCCNC1=O)Nc1ccc(Cl)cc1 (stereo not given),11.9% (active)
19,CCOc1cccc(-c2nnc(SCC(=O)NC3CC3)n2C)c1,-0.29% (inactive)
20,NC1=CC(=O)C(=O)c2cccnc21,17.2% (active)
21,CCC(C)C(=O)Nc1ccccc1N1CCN(c2ccc(F)cc2)CC1 (stereo not given),1.3% (inactive)
22,Cc1cccc(C)c1NC(=O)CNC(=O)c1ccc2c(c1)OCCO2,1.15% (inactive)

row,Compound,inhibition
1,Cc1cnc(C)c(N2CCN(C(=O)C3CCC(=O)N(CCc4cccc(F)c4)C3)CC2)n1 (stereo not given),-0.04% (inactive)
2,OCC[C@H]1C[C@@H](O)[C@H](O)[C@@]2(OCCc3ccccc32)O1,1.02% (inactive)
3,COc1ccc(C(CNC(=O)c2cc3c(s2)CCCC3)N2CCOCC2)cc1 (stereo not given),-1.94% (inactive)
4,CC(C)Nc1ncnc2c1ncn2[C@H]1CN(Cc2ccncc2)C[C@@H](CO)O1,3.54% (inactive)
5,Cc1ccccc1CN1C[C@@H]2C[C@@H](c3ccc4nsnc4c3)N3CCC[C@@]23C1=O,8.18% (active)
6,COc1cc(CNc2ncnc3c2ncn3[C@H]2CN(Cc3cccs3)C[C@@H](CO)O2)cc(OC)c1OC,3.5% (inactive)
7,CCOC(=O)COc1nc(C)cc(C(F)(F)F)c1C#N,0.37% (inactive)
8,CN(Cc1c(F)cccc1Cl)C(=O)CNC(=O)c1ccc2c(c1)OCO2,34.7% (active)
9,CCc1ccc(CN(C)C(C)C(=O)Nc2ccc(S(=O)(=O)N3CCCC3)cc2)cc1 (stereo not given),12.4% (active)
10,Cc1ccccc1-c1ccc2c(c1)O[C@@H](CN(C)Cc1ccc(C(=O)O)cc1)[C@@H](C)CN([C@H](C)CO)S2(=O)=O,1.11% (inactive)
11,Cc1ccc(S(=O)(=O)CCC(=O)OCC(=O)N(C)C2CCS(=O)(=O)C2)cc1 (stereo not given),6.74% (inactive)
12,CC(=O)Nc1ccc(NC(=O)CN2C(=O)COc3ccc(S(=O)(=O)N4CCCCC4)cc32)cc1,2.56% (inactive)
13,CCOCCCNC(=O)C(NC(=O)Cc1c[nH]c2ccccc12)c1ccc(OC)cc1 (stereo not given),-1.97% (inactive)
14,CCOc1ccc(S(=O)(=O)N2CCCCC2)cc1NC(=O)CN1CCCC1c1cccs1 (stereo not given),8.67% (active)
15,Cc1ccc(C(=O)CSc2nc3ccccc3c(=O)n2N)o1,-0.26% (inactive)
16,Cn1cc(CN2CCCC(CO)C2)c(-c2ccc(Oc3ccccc3)cc2)n1 (stereo not given),1.99% (inactive)
17,CC(C(=O)Nc1ccc(S(=O)(=O)N2CCCC2)cc1)N(C)Cc1ccc(F)cc1 (stereo not given),2.65% (inactive)
18,O=C(C1CCCN(S(=O)(=O)c2ccc([N+](=O)[O-])cc2)C1)N1CCCCC1 (stereo not given),1.73% (inactive)
19,CCCC(=O)C1=C(N(C)c2ccccc2)CC(C)(C)C(C(=O)OC)C1=O (stereo not given),0.08% (inactive)
20,COc1ccc([N+](=O)[O-])cc1NC(=O)COC(=O)/C=C/c1ccco1,-3.75% (inactive)
21,O=c1cc(CO)oc(CN2CCC(Cc3ccccc3)CC2)c1O,30.9% (active)
22,O=C(CSCc1ccc([N+](=O)[O-])cc1)Nc1cccc(C(=O)Nc2ccccc2C(=O)O)c1,11.8% (active)

row,Compound,inhibition
1,COc1cc2c(cc1CNC[C@H]1O[C@@H](n3cnc(C(N)=O)n3)[C@H](O)[C@@H]1O)OCO2,-2.98% (inactive)
2,Cc1cc(C)c(C=NNc2nc3c([nH]2)c(=O)n(C)c(=O)n3C)c(C)c1,4.38% (inactive)
3,CCOC(=O)CN(C(=O)COc1nc(-c2ccccc2)cc(C)c1C#N)c1ccc(F)cc1,-3.22% (inactive)
4,CCc1ccc(CNC(=O)C2CCN(c3nnc(C)c4c(C)n(-c5ccc(C)cc5)nc34)CC2)cc1,-2.17% (inactive)
5,COc1ccc(N(CC(=O)NC2CCCCC2)S(=O)(=O)c2c(C)[nH]c(=O)[nH]c2=O)cc1,0.98% (inactive)
6,CC(C)Cn1cnc2c1c(=O)n(CC(O)c1ccccc1)c(=O)n2CC(C)C (stereo not given),2.26% (inactive)
7,O=C(COC(=O)c1ccccc1F)Nc1cc(S(=O)(=O)N2CCOCC2)ccc1N1CCCC1,0.95% (inactive)
8,C#CCOCCOCCOCCNc1nc(N2CCN(C(=O)[C@H](CCCCN)n3cc([C@@H](N)C(C)CC)nn3)CC2)nc(N2CCN(C(=O)[C@H](Cc3ccc(O)cc3)n3cc([C@@H](N)C(C)CC)nn3)CC2)n1 (stereo not given in full),5.61% (inactive)
9,COc1ccc(OCCn2ccnc2C)cc1,1.4% (inactive)
10,COC(=O)c1ccccc1OCC(=O)N1CCN(c2ccc(Cl)cc2)CC1,3.93% (inactive)
11,CCOc1ccc(N(CC)S(=O)(=O)c2cccc3nsnc23)cc1,-2.8% (inactive)
12,CCCOc1ccc(C2C(C(=O)c3ccc(C)o3)=C(O)C(=O)N2CCCn2ccnc2)cc1 (stereo not given),-89.7% (inactive)
13,CCOc1ccc(NC(=O)CC2NCCNC2=O)cc1 (stereo not given),0.97% (inactive)
14,CCOC(=O)N1CCC(c2cc(=O)n(-c3ccccc3)[nH]2)CC1,11.4% (active)
15,Cc1ccc(S(=O)(=O)NCCC(=O)NNC(=O)C2COc3ccccc3O2)cc1 (stereo not given),-0.47% (inactive)
16,Nc1nc2cc(Cl)ccc2n1N,-1.62% (inactive)
17,Cc1ccc(C)c(NC(=O)CN(C)C(=O)COc2ccc3ccccc3c2)c1,0.05% (inactive)
18,C[C@H](CO)N1C[C@H](C)[C@@H](CN(C)C(=O)C2CCCCC2)OCc2cnnn2CCCC1=O,-1.65% (inactive)
19,Oc1c(CN2CCN(c3ccc(F)cc3)CC2)cc(Cl)c2cccnc12,5.47% (active)
